# In the library only some 8% were active in any assay of this set; here they are far more common.
# LASV entry inh: blocks Lassa virus binding to or entry into cells | Lassa virus pseudotype entry inhibition, cell reporter | Potency, µM (top dose mostly 37.9 µM), for the others: at the top dose activity change, negative = inhibition, hits mostly inhibitors | actives 1.2% (n = 300,000) | AID 540256; calls by dose curve; tested in HEK293 cells; also: potency is read from the fitted curve at half-maximal effect; % is scaled to controls: 0 for no effect and ±100 for the full control effect; nearly all actives have a fitted effect of over 50% in size
# MARV entry inh: inhibitors of Marburg virus binding or cell entry | Marburg virus pseudotyped entry inhibition, cell reporter | Potency, µM (top dose mostly 37.8 µM), for the others: top-dose activity change, negative = inhibition, usual class: inhibitors | actives 1.8% (n = 300,000); calls by dose curve; tested in HEK293 cells; also: potency is read from the fitted curve at half-maximal effect; % is scaled to controls: 0 for no effect and ±100 for the full control effect
# HCV inhibitor: blocks hepatitis C virus. Potency, µM (highest dose often 41.8 µM), for the others: at the top dose activity change, negative = inhibition, most hits filed as inhibitors. actives 3.4% (n = 340,000). AID 651820. Huh7.5.1 HCVcc-Cre infection, luciferase reporter, 44 h; active = well fitted inhibition curve with a large enough effect; inconclusive = small, poorly fitted or top-dose-only effect, or another doubt; inactive = no such curve, though single readings can be large or run the other way; also: potency is read from the fitted curve at half-maximal effect; % is scaled to controls: 0 for no effect and ±100 for the full control effect
#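 Antiviral activity was scored by luciferase reporter output from cells infected with HCVcc-Cre (~0.5 moi) in presence of compound, 44 h infection period, cells seeded 1,000/well 4 h prior.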
# HCMV antiviral: human cytomegalovirus inhibition; AID 1259415; activity change, negative = inhibition, % at 57.5 µM; HFF cells, HCMV-luciferase reporter, 72 h; active compounds read low; actives 4.5% (n = 410,000); in the data active = activity change below about -60%; inconclusive = no clear call, values can overlap the other calls; inactive = above about -39%; also: % is scaled to controls: 0 for no effect and ±100 for the full control effect
#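 Human foreskin fibroblasts infected with luciferase-reporter HCMV at MOI 1 PFU/cell, compounds at two doses. Luciferase measured 72 h post infection; normalized to buffer-only basal and Salinomycin (10uM) controls.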
# SARS PLP yeast: blocks SARS-CoV papain-like protease in a yeast assay | S. cerevisiae expressing SARS-CoV PLpro, growth rescue | Potency, µM (doses to about 32.9 µM), without a hit: top-dose activity, positive = growth rescue, hits mostly activators | actives 0.19% (n = 330,000) | AID 485353; calls by dose curve; also: potency is read from the fitted curve at half-maximal effect; 0% is about no effect; nearly all actives have a fitted effect of over 55% in size
# FMDV antiviral: antivirals against foot and mouth disease virus; FMDV antiviral cell-based qHTS; Potency, µM (titrated, usually from 57.9 µM), for inactives: at the highest dose activity change, negative = inhibition, usual class: inhibitors; actives 1.2% (n = 410,000); calls by dose curve; tested in HEK293T cells; also: read-out not given here; potency is read from the fitted curve at half-maximal effect; % is scaled to controls: 0 for no effect and ±100 for the full control effect; nearly all actives have a fitted effect of over 45% in size
# * marks the source's active call; other numbers are inactive results; ? = inconclusive; . = no result shown; [ ] = another dose, or the depositor's remark.
SMILES,LASV entry inh,MARV entry inh,HCV inhibitor,HCMV antiviral,SARS PLP yeast,FMDV antiviral
O=C(NCCS(=O)(=O)N1CCN(C(=O)c2ccco2)CC1)c1ccccc1,.,.,.,-79*,.,0%
N#Cc1ccc(-c2ccc(C3Nc4ccccc4C(=O)N3O)o2)cc1 (stereo not drawn),.,.,.,12,2%,-17%
Cc1ccc(CCNC(=O)c2ccc3c(c2)N(Cc2ccccc2)C(=O)c2ccccc2S3=O)cc1 (stereo not drawn),-11%[46.1 µM],-1%[46.1 µM],.,-9,.,-25%
CC(=O)Nc1ccc(NC2=CC(=O)c3ccccc3C2=O)cc1,1%[46.1 µM],?,2%,38,0%,-1%
Cc1cccc(NC(=S)NC2CCN(Cc3ccccc3)CC2)c1C,-23%,-17%,-15%,-38,-7%,?
CC1(C(=O)Nc2ccc3ccccc3c2)CCc2nc3ccccc3n21 (stereo not drawn),.,.,.,22,.,.
COc1cccc(CNC(=O)c2cc3cc(C)ccc3n2C)c1,?,?,.,?,.,-8%
COc1cc(NC(=O)c2c(F)c(F)c(F)c(F)c2F)c(OC)cc1Cl,-28%,?,11µM*,2,4%,?
O=[N+]([O-])c1ccc(N/N=C2\CC3CC=CC23)cc1 (stereo not drawn),.,.,22µM*,-13,-15%,40%
Fc1cccc(-n2cc(-c3ccccc3)c3c(=S)nc[nH]c32)c1,.,.,?,?,?,0%
C/C(=N\Nc1ccc(F)cc1F)c1ccc(F)cc1,.,0%,.,.,2%,.
CCN1/C(=C/c2cccc[n+]2C)Sc2ccc(OC)cc21,.,8%,3.5µM*,-94*,-5%,?
O=C1C(n2ccc3ccccc32)c2cc(Cl)ccc2N1Cc1ccc(Cl)nc1 (stereo not drawn),.,.,.,-31,.,.
O=C(c1ccc(N2CCN(C(=O)c3ccc(F)cc3F)CC2)cc1)c1cccc(F)c1,.,.,11µM*,-35,-1%,?
COC(=O)CN1C(=O)C(C)(C)c2cc(S(=O)(=O)NCc3ccc(Cl)cc3)ccc21,10%[46.1 µM],.,.,9,.,11%
Cc1cccc(NC(=O)N2CCC(C(=O)c3ccc(F)cc3)CC2)c1,25%,-29%[46.1 µM],?,-64*,-2%,24%
COc1cc(C2c3cc4c(cc3C(OC3OC5COC(C)O[C@@H]5C(O)C3O)C3COC(=O)C23)OCO4)cc(OC)c1O (stereo partly drawn),.,.,.,.,.,2%
S=C(NCc1ccc2c(c1)OCO2)NC1CCN(Cc2ccccc2)CC1,?,?,?,-78*,-3%,21%
N#CCCN(C(=O)COC(=O)c1cccc(S(=O)(=O)N2CCCC2)c1)c1ccc(F)cc1,-19%,-6%,.,-75*,23%,-7%
Cn1cccc1C(=O)OCC(=O)N1CCc2ccccc2C1,.,.,.,-61*,.,29%
NC(=O)CCC(=O)N1CCCC(C(=O)c2ccc(C(F)(F)F)cc2)C1 (stereo not drawn),.,.,-4%,-21,12%,-21%
C[C@H]1[C@@H](NS(=O)(=O)c2ccc(C#N)cc2)CC[C@@]23CCCN2C(=O)CCC[C@@H]13,.,.,.,6,.,.
Cc1c(C(=O)Nc2cccc(C#N)c2)sc2nc3n(c(=O)c12)CCCCC3,23%[46.1 µM],.,.,-20,.,-13%
Cc1cc(Cl)ccc1OCC(=O)N(Cc1sccc1C)C1CCS(=O)(=O)C1 (stereo not drawn),-6%[46.1 µM],-22%[46.1 µM],.,-5,.,-25%
CCC(=NCc1cc(OC)cc(OC)c1)c1c(O)n(C2CCCCC2)c(=O)[nH]c1=O,.,.,?,13,-1%,?
SMILES,LASV entry inh,MARV entry inh,HCV inhibitor,HCMV antiviral,SARS PLP yeast,FMDV antiviral
Cc1cc(S(=O)(=O)N2CC(=O)N(CCc3ccccc3)C(=O)C2)ccc1F,-3%,3%,6%,-89*,1%,9%
CCOC(=O)c1c(NC(=O)C(C)Sc2cn(CCNC(=O)c3ccc(OCC)cc3)c3ccccc23)sc2c1CCC2 (stereo not drawn),-1%[46.1 µM],-4%[46.1 µM],.,-15,.,-20%
CC1CCN(S(=O)(=O)c2ccc3c(c2)CCN3C(=O)Nc2ccccc2Br)CC1,-16%[46.1 µM],5%[46.1 µM],.,-8,.,-18%
O=C1c2cccc3cccc(c23)C(=O)N1CC1CCN(CC(O)COCc2ccc3c(c2)OCO3)CC1 (stereo not drawn),?,?,10µM*,-20,6%,-29%
Cc1cccc(-n2c(Cc3ccccc3)nnc2SCc2ccc([N+](=O)[O-])cc2)c1,?,-18%,?,-70*,-20%,-25%
CCC(=O)Nc1nc2ccccc2n1Cc1ccccc1Cl,.,.,?,?,4%,-20%
COc1ccc(/C(N)=N/OC(=O)Cc2ccc(OC)c(OC)c2)cc1,-17%,?,?,-90*,-16%,.
Cc1ccc(OCc2nnc(SCC(=O)c3cccc([N+](=O)[O-])c3)n2C)cc1,9%,-2%,8.9µM*,-22,1%,0%
CCOC(=O)c1ccc(CN(Cc2ccccc2)S(=O)(=O)c2ccc(C)cc2)cc1,11µM*,.,.,0,.,3%
Cc1nnc(NC(=O)CSc2ccc([N+](=O)[O-])cn2)s1,-12%[46.1 µM],25%[46.1 µM],8%,35,0%,-3%
CCC(NC(=O)c1[nH]c(C)c(C(C)=O)c1C)c1ccc(Br)cc1 (stereo not drawn),?,8.9µM*,?,3,-34%,-29%
CNC(=O)c1ccc(Nc2nnc(-c3ccc(C)c(S(=O)(=O)NC(C)(C)C)c3)c3ccccc23)cc1,-16%[46.1 µM],.,.,11,.,10%
Cc1ccc(-c2nc3c(C)cccn3c2Nc2ccccc2C)s1,21%[46.1 µM],-22%[46.1 µM],.,-65*,.,-13%
CC(=O)Nc1ccc(NC(=O)C2CCN(S(=O)(=O)c3cccc4nonc34)CC2)cc1,3%,-5%,4%,-25,5%,.
Cc1ccc(OCC(=O)Nc2ccc3nn(-c4ccc(Cl)cc4)nc3c2)cc1,?,.,.,31,.,-20%
COc1ccccc1NC(=O)CSc1oc(-c2ccccc2)nc1S(=O)(=O)c1ccccc1,-28%[46.1 µM],?,.,?,.,-15%
S=C(NCCN(C1CCCCC1)C1CCCC1)Nc1cccc(Cl)c1,?,?,13µM*,-85*,2%,-16%
Cc1ccc(-n2nnnc2SCC(=O)c2cc(C)n(-c3cc(C)on3)c2C)cc1,12µM*,1%,?,-9,-9%,.
COC(=O)c1cc2occc2n1CC(=O)Nc1ccc(C)cc1C,-1%,4%,?,-63*,6%,-11%
